# A549 tox = kills or reduces viability of A549 cells in Nrf2 counter-screen. A549 ARE-Fluc cells, CellTiter-Fluor viability, 18-24 h. Potency, µM (titrated, usually from 46 µM), without a hit: at the highest dose activity change, negative = cytotoxicity, actives largely listed as inhibitors. 390,000 compounds, 0.16% hits; also: % is scaled to controls: 0 for no effect and ±100 for the full control effect
#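 A549 ARE_Fluc cells in 5% FBS OPTI-MEM were exposed to compounds in concentration-response for 18-24 h at 37 deg C. Viability was read by CellTiter-Fluor fluorescence (Ex 405/Em 525) after 30 min, before the luciferase read.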
# Nrf2 inh = Nrf2 pathway inhibition; Potency, µM (top dose mostly 46 µM), for the others: at the top dose activity change, negative = inhibition, actives largely listed as inhibitors; 360,000 compounds, 2.1% hits; A549 ARE-Fluc reporter, luciferase luminescence, 18-24 h; also: % is scaled to controls: 0 for no effect and ±100 for the full control effect; nearly all actives have a fitted effect of over 60% in size
#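 Nrf2 function is reported as luminescence of an ARE-controlled luciferase in A549 cells. Compounds were tested at several concentrations, and a CellTiter-Fluor read on the same wells flagged cytotoxicity.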
# ELG1 repair inh = inhibitors of ELG1-dependent DNA repair in HEK293T cells; HEK293T ELG1-luciferase reporter, luminescence, 16 h; DNA damage induced by 5-fluorouridine; Potency, µM (doses to about 46.1 µM), for the others: at the top dose activity change, negative = inhibition, hits mostly inhibitors; 330,000 compounds, 2.3% hits; AID 504467; also: % is scaled to controls: 0 for no effect and ±100 for the full control effect; nearly all actives have a fitted effect of over 55% in size
#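 Overnight (16 hr) co-exposure of 2,000 cells/well to 5-fluorouridine and compound at 37 °C preceded detection. Luciferase was quantified via ONE-Glo luminescence; loss of signal denotes inhibition.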
# Nrf2 ARE act = activators of Nrf2 (ARE) signaling. AREc32 ARE-luciferase reporter (MCF7-derived line), luminescence, 24 h. Potency, µM (top dose mostly 46.1 µM), for inactives: at the top dose activation, hits mostly activators. 410,000 compounds, 0.31% hits. AID 624171; also: % of control where 0% means no effect; nearly all actives have a fitted effect of over 65% in size
#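 Reporter line AREc32 (ARE-Fluc), seeded overnight in OPTI-MEM with 5% FBS; compound pin-transferred, 24 hr at 37 deg C, 5% CO2; luminescent read-out.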
# An asterisk follows results filed as active; ? = inconclusive; . = no result given; ! = repeats disagree; [ ] = dose if it differs, or a comment. An excerpt weighted towards active compounds, which were near 3.7% of everything screened. Calls follow the shape of the dose curve; as a rule, active = well fitted curve in the direction sought with a large enough effect; inconclusive = small, poorly fitted or top-dose-only effect, or another doubt; inactive = no such curve, though single readings can be large; an effect the other way counts as inactive or inconclusive. Potency is read from the fitted curve at half-maximal effect.
SMILES,A549 tox,Nrf2 inh,ELG1 repair inh,Nrf2 ARE act
COc1ccc(-c2csc(NC(=O)CCn3cnc4ccccc4c3=O)n2)cc1OC,-0.7%,?,7.31µM*,-0.4%
COc1ccc2[nH]c(=O)c(CN(Cc3cccs3)S(=O)(=O)c3c(C)ccc4nsnc34)cc2c1,.,9.2µM*,?,1.6%
COc1ccc(C2NC(=O)NC(C)=C2C(=O)OCc2ccc3c(c2)OCO3)cc1OC (stereo not given),-1.0%,.,10.3µM*,-1.0%
COc1ccc(Cl)cc1S(=O)(=O)N1CCN(S(=O)(=O)c2ccc3c(c2)OCCO3)CC1,-0.3%,?,.,.
CCOC(=O)c1cnc(-n2nc(C)cc2C)nc1NC1CCCCC1,?,?,-17.3%,0.7%
Cc1ccccc1OCC(=O)Nc1ccccc1N1CCC(C)CC1,17.2%,-6.8%,?,-0.7%[9.22 µM]
CCCC(=O)NNc1c2ccccc2nc2ccccc12,-9.0%,8.5%,3.2%,0.9%
CCN(c1ccccc1)S(=O)(=O)c1ccc(C(=O)Nc2nnc(C3CC3)o2)cc1,?,11.6µM*,10.3µM*,-0.2%
COc1cc(/C=C/c2sc3ccccc3[n+]2CCCS(=O)(=O)[O-])ccc1O,11.6µM*,?,-11.4%,0.3%
CC(=O)c1sc(NC(=O)C2CCCN2S(=O)(=O)c2ccccc2F)nc1C (stereo not given),-7.6%,3.7%,20.2%,0.4%
Cc1sc2nnn(CC(=O)N3CCN(C(=O)c4ccco4)CC3)c(=O)c2c1C,0.0%,-26.7%,.,-0.3%
CC(=O)N1c2ccc(S(=O)(=O)NCCC(=O)NCCc3ccc(C)cc3)cc2CC1C (stereo not given),-7.8%,16.4µM*,?,0.1%
Cc1nc(SCC(=O)Nc2cccc(Cl)c2)n[nH]1,3.6%,7.3%,-0.3%,-1.6%
Fc1ccc(-c2cn(-c3ccccc3)c3[n+]2CCS3)cc1,2.8%,-23.8%,20.6µM*,-0.2%
O=C(CSc1ccc(-c2cccs2)nn1)Nc1ccccc1,0.2%,18.4µM*,?,5.3%
O=C(c1ccccc1F)N1CCCC(N2CCN(Cc3ccc4c(c3)OCO4)CC2)C1 (stereo not given),.,.,.,1.9%
CCn1c(=O)sc2cc(NS(=O)(=O)c3ccc(C)cc3)ccc21,0.3%,18.4µM*,.,9.2%
COC(=O)Nc1cc(C)nc2ccccc12,-5.6%,-2.9%,1.5%,2.2%
Cc1ccc(S(=O)(=O)N(C)C)cc1NC(=O)c1cncc(Br)c1,-18.2%,11.6µM*,14.6µM*,-1.9%
CCOc1ccc2[nH]c3c(NCCCOC)ncnc3c2c1,9.6%,1.4%,?,0.2%
C/C(=N\Nc1ncnc2sc(C)c(C)c12)c1ccccn1,23.1µM*,?,?,22.8%
Cc1cccc(NC(=O)CCc2c(C)nc3c(c(C)nn3C(C)(C)C)c2C)c1C,-9.0%,18.4µM*,.,0.4%
Cc1cccc(C)c1-n1nnnc1-c1nc2cc3ccccc3cc2[nH]c1=O,.,.,.,0.0%
Cc1ccc(-n2c(=O)[nH]c3cc(C(=O)NCCc4ccccc4)ccc3c2=O)cc1,-3.1%,-6.3%[9.27 µM],.,-0.2%
Cc1cc(C)c2[nH]c(=O)c(CN(CC3CCCO3)C(=S)NCc3ccco3)cc2c1 (stereo not given),-0.8%,2.6%,-21.9%,0.4%
SMILES,A549 tox,Nrf2 inh,ELG1 repair inh,Nrf2 ARE act
CCOc1ccccc1NC(=O)CCSc1nc2n[nH]c(C)c2c(=N)n1-c1ccccc1Cl,-23.3%,?,3.16µM*,3.0%
Clc1ccccc1-c1nnc(SCc2nc(-c3ccccc3)no2)n1-c1ccccc1,-29.3%,14.6µM*,.,-1.2%
N#C/C(=C/c1ccc(Sc2nc3ccccc3[nH]2)o1)c1cccc(F)c1,25.9µM*,20.6µM*,18.4µM*,18.2%
COCCN(Cc1ccco1)C(=O)c1cc2c(=O)[nH]c3ccc(C)cc3c2s1,-6.6%,?,.,0.0%
CS(=O)(=O)c1nc([N+](=O)[O-])nn1CCCc1ccccc1,-8.5%,?,.,-2.6%
O=[N+]([O-])c1ccc(C(=S)N2CCN(c3ccc(F)cc3)CC2)cc1,-1.1%,18.4µM*,-6.4%,3.1%
COc1ccccc1CN(Cc1ccco1)c1cnc(S(C)(=O)=O)nc1C(=O)Nc1cc(C)ccc1C,13.8%,-9.0%,.,3.8%
